Reference: article PMC4552634, “A New Set of Chemical Starting Points with Plasmodium falciparum Transmission-Blocking Potential for Antimalarial Drug Discovery” (PLoS ONE, 2015)
In all, about 13,000 compounds went through this assay and about 3,200 (25%) showed an effect of 50% or more. The list shows a part of the results.

Test system: P. falciparum stage V gametocytes
Parameters: BacTiter-Glo ATP luminescence viability of purified stage V gametocytes in 384-well plates, per cent inhibition versus DMSO
Settings: 48 h, 5 µM; inhibitor

| Structure (SMILES) | % Inhibition |
| --- | --- |
| Cc1ccc(NC(=O)c2ccc(N3CCN(c4ccncc4)CC3)cn2)cc1F [TCMDC-135156] | 103.4% |
| COc1cccc(NC(=O)Nc2ccc(C)c(-c3ccc(C(=O)Nc4ccncc4)cc3)c2)c1 [TCMDC-133704] | -18.6% |
| CCCN(CC)CCOC(=O)c1ccccc1 [TCMDC-131376] | 17.72% |
| COc1cc2c(cc1O)[C@@H]1[C@H](O)[C@@H](O)C=C3CCN(C2)[C@H]31 [TCMDC-132036] | 63.23% |
| COc1ccc2nc3cc(Cl)ccc3c(NCCN(C)C)c2c1 [TCMDC-139093] | 54.53% |
| Cc1cc(N[C@@H](Cc2ccccc2)C(=O)Nc2ccccc2)nc(NCCN2CCCC2)n1 [TCMDC-134925] | 33.54% |
| Nc1nccc2ccc(-c3cccc(O)c3)cc12 [TCMDC-136758] | 44.67% |
| Cc1cccc2nc(-c3ccc(-c4ccc(CN5CCN(c6ccc(C#N)cn6)CC5)cc4)s3)[nH]c12.O=C(O)C(F)(F)F [TCMDC-133116] | 1.839% |
| CC(=O)Nc1ccc(Nc2ncc([N+](=O)[O-])c(Nc3ccccc3C(N)=O)n2)cc1 [TCMDC-138731] | -8.61% |
| Cc1cccc2[nH]c(-c3cc(-c4cn[nH]c4)cnc3N)nc12 [TCMDC-133561] | -9.324% |
| CC1=C(C(=O)OC(C)C)C(c2ccccc2Cl)C2=C(CC(c3ccccc3)CC2=O)N1 (stereo not drawn) [TCMDC-125608] | 34.25% |
| Cn1nc(-c2cccc(CNCCc3cccs3)c2)c2cnc(NC3CCCC3)nc21 [TCMDC-135031] | 12.01% |
| CCCC1N=C(N)N=C(N)N1c1ccc(CC)cc1 (stereo not drawn) [TCMDC-131300] | -2.095% |
| COc1ccc2nccc([C@@H](O)CN3CCC(NCCOc4ccccc4C(F)(F)F)CC3)c2c1 [TCMDC-140713] | 37.87% |
| c1cc2nc(CCCCc3nc4ccc(C5=N[C@H]6CCCC[C@H]6N5)cc4[nH]3)[nH]c2cc1C1=N[C@H]2CCCC[C@H]2N1 [TCMDC-137233] | 16.03% |
| CCC(ON1C(N)=NC(N)=NC1(C)C)c1ccccc1 (stereo not drawn) [TCMDC-131604] | -12.67% |
| OCCN1CCN(Cc2ccc(-c3cccc(-c4nc5ccccc5[nH]4)c3)cc2)CC1 [TCMDC-132540] | 6.462% |
| COc1ccc2nc(C)cc(Nc3ccc(Cl)c(Cl)c3)c2c1 [TCMDC-124166] | 19.57% |
| C=C[C@H]1CN(CCCCCCC)CC[C@H]1CC(O)Cc1ccnc2cc(O)c(OC)cc12 (stereo partly drawn) [TCMDC-139963] | 16.88% |
| Cc1[nH]c(C)c(-c2ccc(Oc3ccc(C(F)(F)F)cc3)cc2)c(=O)c1Br [TCMDC-137406] | 68.39% |
| COc1ccccc1N=C1SC(=Cc2cn(CC(=O)N3CCCc4ccccc43)c3ccccc23)C(=O)N1C1CCCCC1 [TCMDC-124809] | 13.24% |
| Cc1[nH]c(C)c(-c2ccc(OCc3cc(F)cc(F)c3)nc2)c(=O)c1Cl [TCMDC-135676] | 67.03% |

| Structure (SMILES) | % Inhibition |
| --- | --- |
| Cc1ccccc1C1CCN(C2CCC(NC(=O)/C=C/c3cccc(F)c3)CC2)CC1 (stereo not drawn) [TCMDC-133505] | -47.31% |
| NC(=O)c1cccc(-n2ccc3cc(CNC4Cc5ccccc5C4)ccc32)c1 [TCMDC-133416] | 99.63% |
| CSc1cccc(NC(=O)c2cc3ccccc3oc2=O)c1 [TCMDC-123616] | 19.07% |
| N#Cc1ccc(-c2nc3c(N4CCCC4)cccc3n2CCNCc2ccccc2)cc1 [TCMDC-133433] | 30.7% |
| Cc1cc(CN2CC[C@H](NC(=O)c3ccc(Cl)c(Cl)c3)C2)ccc1OCCN1CCNCC1 [TCMDC-140280] | 58.57% |
| Cc1cccc2[nH]c(-c3ccc(-c4cccc(NC(=O)NCc5ccccc5)c4)cc3)nc12 [TCMDC-133162] | -12.85% |
| O=C(Nc1ccc(C(F)(F)F)cc1)Nc1ccccc1N1CCNCC1 [TCMDC-133726] | 29.85% |
| Cc1cccc2nc(-c3ccc(-c4cccc(CNCCN5CCNCC5)c4)cc3)[nH]c12 [TCMDC-132867] | 101.3% |
| Cn1nccc1C(=O)NCCNCc1ccc(-c2ccc(-c3nc4ccccc4[nH]3)s2)cc1.O=C(O)C(F)(F)F [TCMDC-133004] | -2.407% |
| Cc1cc(NC(=O)c2ccsc2)ccc1OC1CCN(Cc2ccc(F)cc2)CC1 [TCMDC-133742] | 4.453% |
| CNS(=O)(=O)Cc1ccc(Nc2nccc(Nc3cccc4c3cnn4C(=O)Nc3ccccc3)n2)cc1 [TCMDC-136315] | 19.26% |
| Cc1ccccc1Cc1cccc(/N=C(\N)Nc2ccc(Cl)cc2)n1 [TCMDC-138942] | 89.67% |
| CC(C)Sc1ccc(Cl)cc1CON1C(N)=NC(N)=NC1(C)C [TCMDC-131322] | 57.4% |
| CN(C(=O)c1cc2c(-c3cncnc3)cccc2[nH]1)c1ccccc1 [TCMDC-134637] | 36.22% |
| CS(=O)(=O)c1ccc(CCNCc2ccc(-c3cccc(-c4nc5ccccc5[nH]4)c3)cc2)cc1.O=C(O)C(F)(F)F [TCMDC-132558] | 87.75% |
| COc1ccc(C(=O)N[C@@H](CC(C)C)C(=O)NC2CC[C@@H](C)N(C(=O)Nc3ccc(Cl)cc3)CC2=O)cc1OCCN1CCOCC1 (stereo partly drawn) [TCMDC-134276] | -74.97% |
| Cc1cc(=O)c2cc(Oc3ccc(OC(F)(F)F)cc3)ccc2[nH]1 [TCMDC-138906] | 0.2157% |
| CCOc1ccc(CCCON2C(N)=NC(N)=NC2(C)C)cc1 [TCMDC-131754] | 18.76% |
| N#Cc1ccc(NC(=NC2CCN(Cc3ccccc3)CC2)Nc2ccccc2Cl)c(O)c1 [TCMDC-140256] | -5.798% |
| CN(C)CC(=O)NCC(NCCCNc1cc(=O)c2ccccc2[nH]1)c1cc(Br)cc(Br)c1 (stereo not drawn) [TCMDC-140314] | -36.64% |
| O=C(Nc1ccc(Cl)cc1F)NC1CCN(CCCCCNC(=O)C2CC2c2ccc(Cl)c(Cl)c2)CC1 (stereo not drawn) [TCMDC-136258] | 66.19% |
| NC1=NCN(OCc2ccc(Cl)c(Cl)c2)C(N)=N1 [TCMDC-131661] | 6.901% |

| Structure (SMILES) | % Inhibition |
| --- | --- |
| O=C(C=Cc1ccc(Br)cc1)N1CCC(CCN2CCC(c3c[nH]c4ccccc34)CC2)CC1 [TCMDC-139939] | 87.97% |
| Cc1c(Cl)ccc2sc(N3CCN(C(=O)c4ccc([N+](=O)[O-])o4)CC3)nc12 [TCMDC-125453] | 88.71% |
| CC(=O)c1c(Cc2cccc(C(F)(F)F)c2)c[nH]c1C [TCMDC-124434] | -10.65% |
| CCc1cc(OC)c(C(=O)NC2CCN(C[C@H](O)c3ccnc4ccc(OC)cc34)CC2)cc1Br [TCMDC-141169] | -16.9% |
| O=c1cc(NCCCN(Cc2ccccc2)Cc2ccccc2)[nH]c2ccccc12 [TCMDC-139368] | -49.11% |
| Cc1cc(C(=O)N[C@H]2CCN(Cc3ccc(OCCCN(C)C)cc3)C2)ccc1Br [TCMDC-140368] | 17.03% |
| COCCNCc1cccc(-c2cccc(CNC3CCN(Cc4ccccc4)CC3)c2)c1 [TCMDC-140481] | 99.88% |
| Cc1cc(Nc2cccc(C(F)(F)F)c2)nc(NCc2ccccc2)n1 [TCMDC-125566] | 3.225% |
| N#Cc1ccc(NC(=NC2CCCc3ccccc32)Nc2ccc(-c3ccccc3)cc2)c(O)c1 (stereo not drawn) [TCMDC-140207] | -97.78% |
| CCNc1cc(C(=O)N[C@@H](Cc2ccccc2)[C@H](O)CNC(C)CC(C)C)c(F)c(N2CCCCS2(=O)=O)c1 (stereo partly drawn) [TCMDC-135167] | 44.92% |
| CCN1CCC(N(Cc2ccc(-c3ccc(C(F)(F)F)cc3)cc2)C(=O)Cn2c(CCc3cccc(F)c3F)cc(=O)c3cn(C)nc32)CC1 [TCMDC-141156] | 59.01% |
| O=C(NCCCCN1CCC(C(c2ccccc2)c2ccccc2)CC1)c1ccc(NC(=O)c2ccc(Cl)cc2)cc1 [TCMDC-138332] | -3.792% |
| Fc1cccc(CNc2ncc(-c3ccsc3)c(-c3nccs3)n2)c1 [TCMDC-125374] | 21.86% |
| c1ccc(-c2ccc(-c3csc(Nc4ccncc4)n3)cc2)cc1 [TCMDC-139026] | 62.72% |
| O=C(Nc1ccc([N+](=O)[O-])cc1O)Nc1ccccc1Oc1ccccc1 [TCMDC-139010] | -27.06% |
| O=C(c1cc2c(s1)-c1cccc(Cl)c1SC2)N1CCN(c2ccncc2)CC1 [TCMDC-133145] | 30.1% |
| CN(C)c1ccc(C=C2SC(=N)N(c3nccs3)C2=O)cc1 [TCMDC-125861] | -21.41% |
| COc1ccc(CCNCC(O)COc2nccc3c(S(=O)(=O)N4CCCNCC4)cccc23)cc1OC (stereo not drawn) [TCMDC-132101] | 25.52% |
| COc1c(C2CCN(CCCCNC(=O)c3oc(-c4ccc(Cl)cc4)cc3CO)CC2)ccc2c1CCCC2 [TCMDC-134829] | -10.73% |
| CCCCNC(=O)[C@@H]1CCCN1C(=O)c1ccc(O)c(-c2ccc(Cl)c(Cl)c2)c1 [TCMDC-140837] | 7.64% |
| O=C(Nc1cccc(CN2CCCN(Cc3ncc[nH]3)CC2)c1)c1ccc(Cl)c(Cl)c1 [TCMDC-141833] | -19.06% |
| CN(C)CCc1c[nH]c2ccc(C(=O)Nc3ccc(-c4ccncc4)cc3)cc12 [TCMDC-132057] | 19.3% |
